Most compounds without a hit are left out; they make up all but 19% or so of the library.
TDP1 cell noCPT – qHTS for Inhibitors of human tyrosyl-DNA phosphodiesterase 1 (TDP1): qHTS in cells in absence of CPT; DT40 Tdp1-/- hTDP1 cells, no CPT, ATP luminescence, 48 h; Potency, µM (highest dose often 46.2 µM), inactives show top-dose activity change, negative = growth inhibition, usual class: inhibitors; 420,000 tested, 15% active; AID 686978, 2013; further: potency means the concentration at half of the fitted maximal effect; nearly all actives have a fitted effect of over 55% in size
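A cellular qHTS used chicken DT40 cells lacking endogenous Tdp1 but carrying stably transfected human TDP1. Compounds were applied without camptothecin, and cell growth kinetics were judged by ATP-dependent luminescence after ≥48 hr.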
IL-1B inflam inh – inhibitors of inflammasome signaling (IL-1 beta secretion); 360,000 tested, 4.7% active; activity change, % at 57.5 µM; THP-1 LPS/ATP IL-1B secretion, AlphaLISA, 16 h; stronger effect = lower value; in the data active means activity change below about -50%; inconclusive means mostly about -30% to -49%
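THP-1 cells pretreated 1 hr with compounds (up to 57.5 uM final), then stimulated with LPS (250 ng/mL final) plus ATP (1.25 mM final); secreted IL-1B measured by AlphaLISA after 16 hr, decreased signal indicating inhibition.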
HT1080-NT tox – kills 2HG-producing HT-1080-NT fibrosarcoma cells; HT-1080-NT fibrosarcoma viability, CellTiter-Glo ATP luminescence, 48 h; Potency, µM (top dose mostly 46.1 µM), inactives show at the highest dose activity, negative = less viability, most hits filed as cytotoxic; 360,000 tested, 1.6% active; AID 686970;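 further: NT is the 2HG producing partner of a matched IDH1 knockdown line; potency means the concentration at half of the fitted maximal effect; 0% = DMSO-treated cells and -100% = media-only wells without cells; nearly all actives have a fitted effect of over 55% in size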
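HT-1080-NT; 750 cells/well; 5% FBS RPMI; 48 h compound, 37 degrees C; CellTiter-Glo luminescence; curve fitting and curve-class assignment.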
DT40 TDP1 CPT – DT40-hTDP1 cell growth loss with CPT; chicken DT40 Tdp1-/-;hTDP1 cells + 20 nM CPT, ATP luminescence, 48 h; 420,000 tested, 12% active; Potency, µM (titrated, usually from 46.2 µM), for the others: top-dose activity change, negative = growth inhibition, actives largely listed as inhibitors; further: potency means the concentration at half of the fitted maximal effect; nearly all actives have a fitted effect of over 55% in size
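Cell growth measured by CellTiter-Glo luminescence after a minimum 48 h, 37 C compound exposure with 20 nM CPT in Tdp1-knockout DT40 cells stably expressing hTDP1, seeded 400/well; qHTS titration format.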
HT1080 IDH1KD tx – toxicity to HT-1080 IDH1 knockdown cells (counter line). HT-1080 IDH1 knockdown viability, ATP luminescence, 48 h. Potency, µM (top dose mostly 46.1 µM), for inactives: at the highest dose activity, negative = toxicity, hits mostly cytotoxic. 360,000 tested, 2% active;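 further: potency means the concentration at half of the fitted maximal effect; 0% = DMSO wells and -100% = cell-free medium wells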
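% activity derives from luminescence (CellTiter-Glo), normalised to DMSO and no-cell wells. HT-1080-IDH1KD cells, 750/well, had 48 h compound exposure at 37 °C.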
ELG1 DNA repair – inhibitors of ELG1-dependent DNA repair in HEK293T cells; HEK293T ELG1-luciferase reporter, luminescence, 16 h; DNA damage induced by 5-fluorouridine; Potency, µM (series often up to 46.1 µM), for the others: at the highest dose activity change, negative = inhibition, hits mostly inhibitors; 330,000 tested, 2.3% active; AID 504467; further: potency means the concentration at half of the fitted maximal effect; nearly all actives have a fitted effect of over 55% in size
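Luminescence from the luciferase reporter, measured 30 min after ONE-Glo reagent at room temperature, was the read-out. Beforehand, 2,000 cells per well were exposed for 16 hr at 37 °C to 5-fluorouridine together with compound or vehicle.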
Numbers without * were called inactive. Unless noted, the call rests on the fitted dose curve; in most records, active means well fitted curve in the direction sought with a large enough effect; inconclusive means small, poorly fitted or top-dose-only effect, or another doubt; inactive means no such curve, though single readings can be large; an effect the other way counts as inactive or inconclusive. Unless noted, on the % scale 0 is the no-effect control and ±100 the full control effect.

How did CN(CCc1ccccc1)C(=O)c1ccc(NC(=O)Cc2ccc(NC(=O)C3CCCN(C(=O)C4CCC4)C3)cc2)cc1 (stereo unspecified) do in these assays?
TDP1 cell noCPT: 13µM*; IL-1B inflam inh: -4.0; HT1080-NT tox: -7.9%; DT40 TDP1 CPT: 13µM*; HT1080 IDH1KD tx: -24.5%

How did O=C(CSc1ncc(-c2ccccc2)n1-c1ccccc1)NCc1ccco1 do in these assays?
TDP1 cell noCPT: 16.4µM*; IL-1B inflam inh: -1.6; HT1080-NT tox: 6.9%; DT40 TDP1 CPT: inconclusive; HT1080 IDH1KD tx: -23.5%; ELG1 DNA repair: -14.9%

What do the screens show for `CSCCC1NC(=O)N(CC(=O)Nc2c(Cl)cc(Cl)cc2Cl)C1=O` (stereo unspecified)?
TDP1 cell noCPT: inconclusive; IL-1B inflam inh: -5.3; HT1080-NT tox: -2.5%; DT40 TDP1 CPT: 16.4µM*; HT1080 IDH1KD tx: inconclusive; ELG1 DNA repair: -0.1%

How did COC(CNC(=O)c1ccc2c(c1)ncn2-c1cccc(C)c1)OC do in these assays?
TDP1 cell noCPT: -22.5%; IL-1B inflam inh: -19.1; HT1080-NT tox: 27.1%; DT40 TDP1 CPT: -2.9%; HT1080 IDH1KD tx: 22.8%; ELG1 DNA repair: 8.3%

What do the screens show for `CCn1cc(S(=O)(=O)c2ccc(Cl)cc2)c(=O)c2cc(F)c(N3CCOCC3)cc21`?
TDP1 cell noCPT: 16.4µM*; DT40 TDP1 CPT: 25.9µM*

What do the screens show for `C/C(=N/NC(=O)Cc1ccccc1)c1ccc(C)s1`?
TDP1 cell noCPT: -20.8%; IL-1B inflam inh: -12.9; HT1080-NT tox: 25.7%; DT40 TDP1 CPT: 0.3%; HT1080 IDH1KD tx: 4.0%; ELG1 DNA repair: inconclusive

What do the screens show for `Nc1nc(=S)[nH]c(N)c1N`?
TDP1 cell noCPT: -20.8%; DT40 TDP1 CPT: 3.2%

How did Cc1ccc(OCC(=O)Nc2cccc(-c3nnc(-c4ccccc4)o3)c2)c(C)c1 do in these assays?
TDP1 cell noCPT: 11.6µM*; IL-1B inflam inh: 36.4; HT1080-NT tox: inconclusive; DT40 TDP1 CPT: 11.6µM*; HT1080 IDH1KD tx: inconclusive; ELG1 DNA repair: inconclusive

What do the screens show for `CCCc1nc2ccc(C(=O)OC)cn2c1Cc1cccc(F)c1`?
TDP1 cell noCPT: inconclusive; IL-1B inflam inh: 16.7; HT1080-NT tox: -14.3%; DT40 TDP1 CPT: inconclusive; HT1080 IDH1KD tx: inconclusive

How did CC(=O)Oc1ccc(/C=N/NC(=O)CCSc2ccccc2)cc1 do in these assays?
TDP1 cell noCPT: 18.4µM*; IL-1B inflam inh: 47.9; HT1080-NT tox: -3.9%; DT40 TDP1 CPT: inconclusive; HT1080 IDH1KD tx: -5.2%; ELG1 DNA repair: 1.6%

What do the screens show for `Cc1ccc(Cn2ccc(=O)c(Cc3c(Cl)cccc3Cl)c2C)cc1`?
TDP1 cell noCPT: -24.2%; IL-1B inflam inh: 21.0; HT1080-NT tox: -9.2%; DT40 TDP1 CPT: -8.7%; HT1080 IDH1KD tx: -21.8%; ELG1 DNA repair: 7.4%

Results for Cc1ccc(/C=N/NC(=S)N2CCOCC2)cc1 ?
TDP1 cell noCPT: -22.7%; IL-1B inflam inh: 1.1; HT1080-NT tox: 5.9%; DT40 TDP1 CPT: -12.4%; HT1080 IDH1KD tx: -2.2%; ELG1 DNA repair: inconclusive

Screening data: PubChem BioAssay, National Center for Advancing Translational Sciences (NCATS)
